This note sets out measurements from PubChem BioAssay (Tox21).

A short description of assay [1]: qHTS assay to identify small molecule agonists of the hypoxia (HIF-1) signaling pathway - cell viability counter screen (AID 1224844; calls by dose curve; also: nearly all actives have a fitted effect of over 50% in size; also: potency is read from the fitted curve at half-maximal effect). In outline: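 ME-180 HRE-bla cells, 2,000/well, 0.5% dialyzed FBS; 5 hr settle, 17 hr compound at 37C/5% CO2; CCF4-AM reporter read first, then CellTiter-Glo luminescence after 30 min RT.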
For orientation: qHTS replaces the single test concentration by a dilution series.

The nature of assay [2]: qHTS assay to identify small molecule agonists of H2AX - cell viability counter screen (AID 1224847; calls by dose curve; also: nearly all actives have a fitted effect of over 30% in size; also: potency is read from the fitted curve at half-maximal effect). In outline: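 Read-out: CellTiter-Glo luminescence, 30 min RT. Cells: wild-type CHO-K1, 1000/well, 10% FBS, plated overnight at 37C. Treatment: 15 concentrations, 3 hr, 37C, 0.76% DMSO.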
A short description of assay [3]: qHTS assay to identify small molecule antagonists of the estrogen related receptor (ERR) signaling pathway from Tox21 library (AID 1224848). Also: potency is read from the fitted curve at half-maximal effect; nearly all actives have a fitted effect of over 50% in size. In short, it runs like this:
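Reading was by luminescence 30 min after ONE-Glo addition. Before that, ERR cells at 2,000 per well had rested 6 h at 37 C/5% CO2 and then received pin-tooled compounds in DMSO for 18 h at 37 C.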

Assay [4] in a line: qHTS assay to identify small molecule agonists of the estrogen related receptor (ERR) signaling pathway from Tox21 library (AID 1224849; calls by dose curve; also: % is scaled to controls: 0 for no effect and ±100 for the full control effect; nearly all actives have a fitted effect of over 15% in size). As to conditions: ERR reporter cell line, ONE-Glo luciferase, 18 h; at 92.4 µM (top of the series) unless noted. In outline:
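ERR cells, 6 h pre-incubation 37 C/5% CO2; cpd in DMSO pinned; 18 h 37 C; ONE-Glo added, 30 min RT; luminescence read. Agonist mode, qHTS.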

Assay [5] is described as follows: qHTS RealTime-Glo MT Cell Viability Assay in HepG2 cells - 24 hour (AID 1224867). Also: nearly all actives have a fitted effect of over 50% in size. Also: potency is read from the fitted curve at half-maximal effect. In outline: (§1)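 Compound treatment began 5 h after plating HepG2 cells (600/well) with NanoLuc luciferase and prosubstrate. Plates stayed at 37 C for 40 h; luminescence was captured at six time points, 0 h through 40 h.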
Assay [6] is described as follows: qHTS RealTime-Glo MT Cell Viability Assay in HEK293 cells - 32 hour (AID 1224868). Also: nearly all actives have a fitted effect of over 50% in size. Also: potency is read from the fitted curve at half-maximal effect. In outline: (§2)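 Quantitative high-throughput screen of the Tox21 10K library in HEK293: cells and RealTime-Glo reagents plated together, compound added at 5 h, luminescence monitored through 40 h at 37 C.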
Assay [7] in a line: A CellTox Green Cytotoxicity Assay to monitor cytotoxicity in HEK293 cells - 0 hour (AID 1224869). In outline:
(§3)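 Nonlytic real-time cytotoxicity: HEK293 + CellTox Green reagent plated, 5 h preincubation, pintool compound addition (23 nL in DMSO), 37 C for 40 h, fluorescence measured at successive time points.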

Assay [8] can be described thus: qHTS RealTime-Glo MT Cell Viability Assay in HepG2 cells - 40 hour (AID 1224870). Also: nearly all actives have a fitted effect of over 50% in size. Also: potency is read from the fitted curve at half-maximal effect. In short, it runs like this:
(§4)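 Real-time viability: cells seeded at 600 per well together with NanoLuc and cell-permeant prosubstrate, compounds added after 5 h incubation. Luminescence tracked at 0, 8, 16, 24, 32 and 40 h of exposure.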

Assay [9] in a line: A CellTox Green Cytotoxicity Assay to monitor cytotoxicity in HEK293 cells - 40 hour (AID 1224871). Also: nearly all actives have a fitted effect of over 45% in size. Also: potency is read from the fitted curve at half-maximal effect. In short, it runs like this: as §3
The nature of assay [10]: qHTS RealTime-Glo MT Cell Viability Assay in HEK293 cells - 16 hour (AID 1224872). Also: nearly all actives have a fitted effect of over 50% in size. Also: potency is read from the fitted curve at half-maximal effect. In outline: as §2
Assay [11] is described as follows: qHTS RealTime-Glo MT Cell Viability Assay in HepG2 cells - 8 hour (AID 1224873). Also: nearly all actives have a fitted effect of over 55% in size. Also: potency is read from the fitted curve at half-maximal effect. In short, it runs like this: as §4
Assay [12] is described as follows: qHTS RealTime-Glo MT Cell Viability Assay in HEK293 cells - 40 hour (AID 1224874). Also: nearly all actives have a fitted effect of over 50% in size. Also: potency is read from the fitted curve at half-maximal effect. As to max response: % is scaled to controls: 0 for no effect and ±100 for the full control effect. Conditions: RealTime-Glo luminescence; max response: stronger effect = lower value. In outline: (§5)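 Cells were seeded together with NanoLuc luciferase and a prosubstrate that viable cells reduce to a luciferase substrate. After a 5 h incubation at 37 C/5% CO2, compounds were added and luminescence was measured repeatedly during 40 h of treatment.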

The nature of assay [13]: A CellTox Green Cytotoxicity Assay to monitor cytotoxicity in HEK293 cells - 24 hour (AID 1224875). Also: nearly all actives have a fitted effect of over 45% in size. Also: potency is read from the fitted curve at half-maximal effect. As to activity change: % is scaled to controls: 0 for no effect and ±100 for the full control effect. In short, it runs like this:
as §3

Assay [14] is described as follows: A CellTox Green Cytotoxicity Assay to monitor cytotoxicity in HepG2 cells - 16 hour (AID 1224876). Also: nearly all actives have a fitted effect of over 45% in size. Also: potency is read from the fitted curve at half-maximal effect. In short, it runs like this: (§6)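 Read-out is fluorescence of a cyanine dye excluded from live cells that stains DNA of dead HepG2 cells, with signal proportional to cytotoxicity. Plates were read at 0, 8, 16, 24, 32 and 40 h after compound addition.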
The nature of assay [15]: qHTS RealTime-Glo MT Cell Viability Assay in HepG2 cells - 32 hour (AID 1224877). Also: nearly all actives have a fitted effect of over 55% in size. Also: potency is read from the fitted curve at half-maximal effect. In outline:
as §1

The nature of assay [16]: A CellTox Green Cytotoxicity Assay to monitor cytotoxicity in HepG2 cells - 24 hour (AID 1224878). Also: nearly all actives have a fitted effect of over 45% in size. Also: potency is read from the fitted curve at half-maximal effect. As to Cytotoxicity: % is scaled to controls: 0 for no effect and ±100 for the full control effect. In short, it runs like this: as §6
Assay [17] is described as follows: A CellTox Green Cytotoxicity Assay to monitor cytotoxicity in HepG2 cells - 40 hour (AID 1224879). Also: nearly all actives have a fitted effect of over 40% in size. Also: potency is read from the fitted curve at half-maximal effect. In short, it runs like this: as §6
A short description of assay [18]: qHTS RealTime-Glo MT Cell Viability Assay in HEK293 cells - 0 hour (AID 1224880). In short, it runs like this:
as §5

A short description of assay [19]: qHTS assay to identify small molecule agonists of the hypoxia (HIF-1) signaling pathway (AID 1224846; active = well fitted activation curve with a large enough effect in the signal ratio in the repeat runs, not every such curve was filed as active; the % refers to the signal ratio; also: % is scaled to controls: 0 for no effect and ±100 for the full control effect). In outline:
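Cell line: CellSensor HRE-bla ME-180; 2,000 cells/well; 0.5% dialyzed FBS; 5 h preincubation; DMSO compound pin transfer; 17 h, 37C, 5% CO2; CCF4-AM added; bla FRET signal scored for activation.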

The structures appear in SMILES notation. Values without a mark were called inactive. Records with an inconclusive call do not appear. Active and inactive are the calls of the source. Unless noted, calls follow the shape of the dose curve; as a rule, active = well fitted curve in the direction sought with a large enough effect in the repeat runs; inconclusive = weak or mixed curves; inactive = no such curve, though single readings can be large; an effect the other way counts as inactive or inconclusive.

In the case of `C=C(C)C(=O)[O][Sn]([CH2]CCC)([CH2]CCC)[CH2]CCC`, the Potency in assay [1] was 692 nM (active); in assay [2], 713 nM (active); in [3], 486 nM (active); in assay [5], 436 nM (active); in assay [6] it was 275 nM (active); in assay [8] it was 195 nM (active). Besides, the Potency in assay [9] was 436 nM (active); in assay [10] it was 389 nM (active); in assay [11] it was 616 nM (active); in assay [12], 245 nM (active); in assay [13] it was 2190 nM (active); in [14], 490 nM (active). The Potency in [15] is 245 nM (active); in [16], 616 nM (active); in assay [17], 389 nM (active). In assay [4], the activity change, positive = activation was -73.3%. The Potency result in assay [7] and in [18] was “inactive” in each case.

`CC(=O)[O][Pb]([c]1ccccc1)([c]1ccccc1)[c]1ccccc1`: the Potency was 1380 nM (active) in [1]; 25300 nM (active) in assay [2]; 545 nM (active) in [3]; 1100 nM (active) in assay [5]; 490 nM (active) in assay [6]; 871 nM (active) in assay [8]. Moreover, the Potency in [9] is 2450 nM (active); in [11] it was 3470 nM (active); in assay [12], 389 nM (active); in assay [13] it was 3890 nM (active); in assay [14], 1950 nM (active); in assay [15], 977 nM (active). Further, the Potency was 1380 nM (active) in assay [16] and 977 nM (active) in [17]. In assay [4], the activity change, positive = activation was -77.1%. Moreover, the Potency result in [7] is “inactive”.

For `CCOP(=O)(Sc1ccccc1)Sc1ccccc1`, the Potency entry in assay [1], in assay [19], in assay [5], in assay [6], in [7] and in [8] was “inactive” in each case. For the same compound, the Potency result in assay [9], in [10], in assay [11], in assay [13], in assay [14] and in assay [15] was “inactive” each time. The Potency entry in assay [16], in assay [17] and in assay [18] was “inactive” each time. For the same compound, the max response in assay [12] was -12.3%.

Take `CCn1cc[n+](C)c1` (tested in a mixture with another compound): the Potency result in assay [1], in assay [19], in [2], in assay [5], in assay [6] and in [7] was “inactive” in each case. In addition, the Potency entry in assay [8], in assay [9], in [10], in assay [11], in assay [13] and in [14] was “inactive” in each case. Further, the Potency entry in assay [15], in [16], in [17] and in assay [18] was “inactive” each time. Further, in assay [12], the max response was -0.353%.

On to `[O]=[Cr][O][Cr]=[O]`, for which the Potency entry in assay [1], in [19], in assay [2], in assay [5], in assay [6] and in assay [7] was “inactive” in each case. For the same compound, the Potency result in [8], in [9], in assay [10], in assay [11], in assay [13] and in [14] was “inactive” in each case. Also, the Potency entry in assay [15], in assay [16], in [17] and in [18] was “inactive” each time. Also, in assay [12], the max response is 17.9%.

For the compound `CC(=O)C(Cl)C(=O)N(C)C` (stereo not drawn), the Potency in assay [1] is 43600 nM (active). The Potency result in [19], in assay [2], in [5], in assay [6], in assay [7] and in assay [10] was “inactive” throughout. Also, the Potency entry in [11], in [13], in [14], in assay [15], in assay [16] and in assay [17] was “inactive” in each case. For the same compound, in [18], the Potency result is “inactive”.
